Test results from PubChem BioAssay.
Activity calls are given as the source filed them. Unless noted, the rule behind the calls is not given here.

Key:
[1] = tested on: Wnt5a (protein binding on small-molecule microarray); assay: small molecules binding Wnt5a protein – biophysical, small-molecule microarray, 635/667 nm fluorescence, primary screen (AID 1142); settings: 635 nm fluorescence, higher = more signal;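 note: fluorescence read at 667 nm with signal to noise per printed feature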
[2] = ATP-based viability of Huh7 replicon cells – cell-based, CellTiter-Glo luminescence, basal, 48 h, cytotoxicity control for HCV replication inhibitor project, primary screen (AID 1143); settings: higher = more signal, called active from +8 up or from −8 down;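 note: Huh7 hepatoma cells carrying a hepatitis C replication reporter with no stimulus; test concentration not given here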
[3] = Pseudomonas biofilm growth suppression – PAO1 strain, BacTiter-Glo luminescence, LB-PBS, primary screen (AID 1144); settings: P. aeruginosa PAO1 biofilm, 12 h, higher = more signal
[4] = basal CRE-LacZ reporter activity in PC12 – cell-based, unstimulated, primary screen (AID 1145); settings: no forskolin, luminescence, 4.5 h, higher = more signal, called active from +8 up or from −8 down
[5] = forskolin-driven CRE-LacZ activity in PC12 – cell-based, CRE-LacZ reporter, forskolin-stimulated, primary screen (AID 1146); settings: luminescence, 4.5 h, higher = more signal, called active from +8 up or from −8 down;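 note: PC12 cells with 6xCRE LacZ reporter stimulated by forskolin 10 µM; beta-galactosidase reporter signal reflecting CREB driven transcription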
[6] = target: Streptavidin (Streptomyces avidinii) (UniProt P22629); assay: compounds binding control protein streptavidin – biophysical, small-molecule microarray, 635/667 nm fluorescence, artefact control for SMM compound annotation, primary screen (AID 1147); settings: higher = more signal;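 note: signal reflects streptavidin binding to arrayed compounds as a control protein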
Streptavidin (Streptomyces avidinii), sequence (P22629 whole entry, looked up): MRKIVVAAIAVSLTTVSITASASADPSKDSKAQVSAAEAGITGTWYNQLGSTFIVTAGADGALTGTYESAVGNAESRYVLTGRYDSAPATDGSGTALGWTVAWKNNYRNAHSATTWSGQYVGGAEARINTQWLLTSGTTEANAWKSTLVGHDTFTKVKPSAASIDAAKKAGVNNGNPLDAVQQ

[7] = probe aInhba binding on compound microarray – biochemical, small-molecule microarray, 635/667 nm fluorescence, primary screen (AID 1148); settings: higher = more signal;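 note: score merges 667nm spot fluorescence with signal-to-noise for antibody binding to printed compounds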
Torsin-1A (Homo sapiens) [8] = target: Torsin-1A (Homo sapiens) (UniProt O14656); assay: TOR1A wild-type binding on microarray – cell lysate, small-molecule microarray, lysate, 635/667 nm, primary screen (AID 1149); settings: COS7 hTOR1A-WT lysate, 635 nm fluorescence, higher = more signal
Torsin-1A (Homo sapiens), sequence (O14656 whole entry, looked up): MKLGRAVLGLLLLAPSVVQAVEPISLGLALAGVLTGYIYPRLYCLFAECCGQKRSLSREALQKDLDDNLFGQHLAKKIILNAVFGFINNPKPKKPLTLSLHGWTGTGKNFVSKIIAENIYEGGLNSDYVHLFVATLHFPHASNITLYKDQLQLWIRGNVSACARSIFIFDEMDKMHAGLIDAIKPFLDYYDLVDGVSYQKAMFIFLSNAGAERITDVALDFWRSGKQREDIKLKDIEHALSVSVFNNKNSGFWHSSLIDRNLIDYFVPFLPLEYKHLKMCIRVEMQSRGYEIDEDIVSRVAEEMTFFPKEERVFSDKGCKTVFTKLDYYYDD

Torsin-1A (Homo sapiens) [9] = target: Torsin-1A (Homo sapiens) (UniProt O14656); assay: torsin A mutant lysate binding on microarrays – cell lysate, small-molecule microarray, COS7 lysate, 635/667 nm fluorescence, primary screen (AID 1150); settings: COS7 hTOR1A mutant lysate, 635 nm fluorescence, higher = more signal;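 note: score pools 667 nm emission and signal to noise measuring lysate protein binding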
[10] = tested on: Sonic hedgehog protein (Shh); assay: Sonic hedgehog microarray binding compounds – biochemical, small-molecule microarray, 635/667 nm fluorescence, primary screen (AID 1151); settings: 635 nm fluorescence, higher = more signal;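 note: Shh protein binding to compounds spotted on small-molecule microarray slides; score combines spot fluorescence intensity with signal-to-noise across triplicate slides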

SMILES: CC(=O)NCCCC[C@@H]1NC(=O)[C@H]2C[C@@H](C(=O)NCCCCCN)[C@@H](c3ccc(O)cc3)N2C1=O
- composite z-score [1]: 0.0662
- z-score [2]: 0.0104 (inactive)
- z-score [3]: 0.447 (inactive)
- z-score [4]: -0.0038 (inactive)
- z-score [5]: 0.126 (inactive)
- composite z-score [6]: 0.947
- composite z-score [7]: -0.0658
- composite z-score (Torsin-1A (Homo sapiens) [8]): 0.274
- composite z-score (Torsin-1A (Homo sapiens) [9]): 0.568
- composite z-score [10]: 1.01

SMILES: COCCCNC(=O)[C@@]1(c2ccc([N+](=O)[O-])cc2)CC(=O)N(C2CCCCC2)[C@@H]1c1ccc(CO)cc1I
- composite z-score [1]: 0.0398
- z-score [2]: -3.87 (inactive)
- z-score [3]: 0.239 (inactive)
- z-score [4]: 0.414 (inactive)
- z-score [5]: -0.543 (inactive)
- composite z-score [6]: -0.16
- composite z-score [7]: 0.0575
- composite z-score (Torsin-1A (Homo sapiens) [8]): 0.95
- composite z-score (Torsin-1A (Homo sapiens) [9]): 1.39
- composite z-score [10]: 1.81

SMILES: CCOC(=O)C1=CCC(c2ccncc2)N(S(=O)(=O)c2ccc(C)cc2)C1 (stereo not given)
- composite z-score [1]: 0.637
- z-score [2]: -4.28 (inactive)
- z-score [3]: -0.83 (inactive)
- z-score [4]: 0.546 (inactive)
- z-score [5]: 0.882 (inactive)
- composite z-score [6]: 3.08
- composite z-score [7]: 0.121
- composite z-score (Torsin-1A (Homo sapiens) [8]): 0.344
- composite z-score (Torsin-1A (Homo sapiens) [9]): 1.12
- composite z-score [10]: 0.245

SMILES: COc1ccc(-c2cc3c(c(CCc4ccccc4)n2)[Si](C(C)C)(C(C)C)O[C@H]3c2ccccc2)cn1
- composite z-score [1]: -0.143
- z-score [2]: -0.248 (inactive)
- z-score [3]: -0.113 (inactive)
- z-score [4]: 4.67 (inactive)
- z-score [5]: -0.0122 (inactive)
- composite z-score [6]: 0.547
- composite z-score [7]: -0.0762
- composite z-score (Torsin-1A (Homo sapiens) [8]): -0.719
- composite z-score (Torsin-1A (Homo sapiens) [9]): -0.534
- composite z-score [10]: 0.431

SMILES: [N-]=[N+]=NCc1ccccc1[C@H]1OC(c2ccc(OCCCO)cc2)=N[C@@]1(CCS(=O)(=O)c1ccccc1)C(=O)O
- composite z-score [1]: -0.0632
- z-score [2]: -0.0569 (inactive)
- z-score [3]: 0.637 (inactive)
- z-score [4]: -0.435 (inactive)
- z-score [5]: -0.427 (inactive)
- composite z-score [6]: 0.729
- composite z-score [7]: -0.13
- composite z-score (Torsin-1A (Homo sapiens) [8]): -0.359
- composite z-score (Torsin-1A (Homo sapiens) [9]): 0.622
- composite z-score [10]: -1.37

SMILES: CO[C@H]1O[C@H](CO)[C@@H](OC(=O)Nc2cccc(F)c2)[C@H](OC(=O)Nc2ccc3c(c2)OCO3)[C@@H]1OC(=O)Nc1ccc2c(c1)OCO2
- composite z-score [1]: 0.22
- z-score [2]: -3.26 (inactive)
- z-score [3]: 0.221 (inactive)
- z-score [4]: -0.207 (inactive)
- z-score [5]: -0.41 (inactive)
- composite z-score [6]: 0.438
- composite z-score [7]: 0.0471
- composite z-score (Torsin-1A (Homo sapiens) [8]): 1.17
- composite z-score (Torsin-1A (Homo sapiens) [9]): 1.21
- composite z-score [10]: 0.519

SMILES: COc1ccc(C(O)C2C=CC3C(=O)N(c4ccccc4)C(=O)C3N2Nc2ccccc2F)c2ccccc12 (stereo not given)
- composite z-score [1]: 0.936
- z-score [2]: -0.225 (inactive)
- z-score [3]: -1.21 (inactive)
- z-score [4]: 0.629 (inactive)
- z-score [5]: -0.813 (inactive)
- composite z-score [6]: 2.38
- composite z-score [7]: 1.11
- composite z-score (Torsin-1A (Homo sapiens) [8]): 0.163
- composite z-score (Torsin-1A (Homo sapiens) [9]): 0.273
- composite z-score [10]: 0.824

SMILES: [N-]=[N+]=Nc1ccccc1C[C@@]1(C(=O)NCC(O)CO)N=C(c2ccc(OCCCO)cc2)O[C@@H]1c1ccccc1N=[N+]=[N-] (stereo not given in full)
- composite z-score [1]: 1.28
- z-score [2]: -4.99 (inactive)
- z-score [3]: -0.0717 (inactive)
- z-score [4]: 0.825 (inactive)
- z-score [5]: -1.42 (inactive)
- composite z-score [6]: 1.23
- composite z-score [7]: -0.0504
- composite z-score (Torsin-1A (Homo sapiens) [8]): 1.53
- composite z-score (Torsin-1A (Homo sapiens) [9]): 0.0816
- composite z-score [10]: -0.59

SMILES: COc1ccc([Si](C)(C)[C@@H]2[C@@H](CC(=O)N(CCO)Cc3ccccc3)O[C@]3(C(=O)N(Cc4cccc(I)c4)c4ccccc43)[C@H]2C)cc1
- composite z-score [1]: 0.546
- z-score [2]: -4.61 (inactive)
- z-score [3]: 0.191 (inactive)
- z-score [4]: 1.42 (inactive)
- z-score [5]: -1.11 (inactive)
- composite z-score [6]: -0.196
- composite z-score [7]: -0.0405
- composite z-score (Torsin-1A (Homo sapiens) [8]): 0.48
- composite z-score (Torsin-1A (Homo sapiens) [9]): 0.443
- composite z-score [10]: 1.79
